Screening results deposited in PubChem by National Center for Advancing Translational Sciences (NCATS).
CHX counter: Cycloheximide Counterscreen for Small Molecule Inhibitors of Shiga Toxin; hit rate 12% among 300,000; cell reporter, cycloheximide protein synthesis inhibition counterscreen; max response, %; in the data active means max response mostly above about 13%, no sharp cut-off; inactive means mostly below about 14%; further: read at 38.3 µM for the half of the compounds with a filed dose; 0% is about no effect
Pf growth 96h: Primary qHTS for delayed death inhibitors of the malarial parasite plastid, 96 hour incubation. P. falciparum luciferase reporter growth, 96 h. Potency, µM (titrated, usually from 28.7 µM), for the others: at the highest dose activity change, negative = inhibition, hits mostly inhibitors. hit rate 6.9% among 320,000; active means well fitted inhibition curve with a large enough effect; inconclusive means small, poorly fitted or top-dose-only effect, or another doubt; inactive means no such curve, though single readings can be large or run the other way; further: potency means the concentration at half of the fitted maximal effect; on the % scale 0 is the no-effect control and ±100 the full control effect
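Cell-based qHTS: luciferase-tagged P. falciparum in erythrocytes (2% hematocrit, 0.05% parasitemia final) incubated with compounds for 96 hours, 37 C, 5% CO2; luciferase detection reagent then added and luminescence measured.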
Shiga toxin inh: A qHTS for Small Molecule Inhibitors of Shiga Toxin | inhibition, % at 38.7 µM | Vero cells, Shiga toxin protein synthesis inhibition reporter | AID 2315, 2010 | hit rate 9.2% among 290,000; in the data active means inhibition mostly above about 28%, no sharp cut-off; inactive means mostly below about 43%; further: 0% is about no effect
Pf growth 48h: Primary qHTS for delayed death inhibitors of the malarial parasite plastid, 48 hour incubation. P. falciparum luciferase growth in erythrocytes, 48 h. Potency, µM (series often up to 28.7 µM), without a hit: top-dose activity change, negative = inhibition, most hits filed as inhibitors. hit rate 5.9% among 310,000. AID 504832, 2011; active means well fitted inhibition curve with a large enough effect; inconclusive means small, poorly fitted or top-dose-only effect, or another doubt; inactive means no such curve, though single readings can be large or run the other way; further: potency means the concentration at half of the fitted maximal effect; on the % scale 0 is the no-effect control and ±100 the full control effect
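Firefly luciferase activity from engineered P. falciparum reports growth; inhibitors lower the luminescent signal. Cultures contained 2% hematocrit erythrocytes at 0.1% final parasitemia.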
SARS PLpro yeast: qHTS of Yeast-based Assay for SARS-CoV PLP. S. cerevisiae expressing SARS-CoV PLpro, growth rescue. Potency, µM (top dose mostly 32.9 µM), inactives show top-dose activity, positive = growth rescue, actives largely listed as activators. hit rate 0.19% among 330,000. AID 485353, 2010; further: potency means the concentration at half of the fitted maximal effect; 0% is about no effect; nearly all actives have a fitted effect of over 55% in size
NS1 inh: qHTS Assay for Inhibitors of Influenza NS1 Protein Function. Potency, µM (highest dose often 46.1 µM), without a hit: top-dose activity, positive = more growth. hit rate 0.4% among 270,000. AID 2326, 2010; further: potency means the concentration at half of the fitted maximal effect; actives are rising curves; nearly all actives have a fitted effect of over 50% in size
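Read-out: OD600 growth recovery of NS1-expressing budding yeast. Cells grown overnight at 30C in -URA glucose medium, washed, resuspended and diluted 1:100 in 2% galactose assay medium, pH 6.0. Same strain lacking NS1 served as positive control.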
Starred values were filed as active, the others as inactive; i = inactive; u = inconclusive; x = no result given; [ ] = dose if it differs, or a comment. The list is not random: actives were taken first. Their share in the collection is about 21%. Unless noted, the call rests on the fitted dose curve.

SMILES	CHX counter	Pf growth 96h	Shiga toxin inh	Pf growth 48h	SARS PLpro yeast	NS1 inh
COc1ccccc1CNC(=O)c1cccc(-c2ccccc2OC)n1	11.8	x	i	x	x	x
CCO[C@@H]1OC(C(=O)N2CCN(Cc3ccc4c(c3)OCO4)CC2)=C[C@H](C)[C@H]1CCCO	-2.2	u	13.3	u	0.8%	4.5%
O=C(Nc1ccccc1)c1ccc(-c2ccc([N+](=O)[O-])cc2)o1	31.3*	37.3%	68.8*	u	-3.8%	-1.6%
COc1ccc2[nH]cc(CCN=C3SCC(=O)N3C)c2c1	16.1	11.7µM*	36.2	x	5.6%	5.3%
CCOC(=O)c1c(N)n(-c2ccc(N)cc2)c2nc3ccccc3nc12	-1.6	u	14.7	u	-15.9%	0.0%
CCN(CC)C(=O)c1ccc(C(=O)Nc2ccc(F)cc2)cc1	x	32.2%	x	5.0%	0.4%	x
Cc1ccccc1C(=O)Nc1ccc(Cl)cn1	24.2*	u	115.0*	172.6%	-1.7%	-34.6%
CC(C)Nc1nc(Cl)nc(NC2CCCCC2)n1	10.0	u	13.9	-5.5%	-6.5%	-42.2%
CC(C)c1nc(C(=O)N2CCCC(CCC(=O)N(C)CCc3ccccn3)C2)cs1 (configuration not stated)	4.3	9.4%	29.0	7.1%	0.6%	3.2%
CCN(C(=O)CSc1nnc(Cn2nnc3ccccc32)o1)c1nc(-c2ccccc2)cs1	-4.8	44.4%	-12.0	x	7.0%	-8.8%
O=C(Nc1ccc(N2CCOCC2)c(Cl)c1)c1ccc(Cl)cc1	32.0*	10.4%	52.5*	0.0%	1.1%	x
Cc1ccc(C)c(S(=O)(=O)N2CCN(Cc3cc4c(cc3O)OCO4)CC2)c1	x	-23.2%	x	u	3.6%	x
COc1ccc(C(CNC(=O)Cc2ccc(-c3ccccc3)cc2)N(C)C)cc1 (configuration not stated)	-3.8	u	7.2	u	3.2%	11.4%
CCc1cccc(NC(=O)CSc2ncccc2C(=O)Oc2ccccc2Cl)c1	-3.4	x	-3.8	x	x	x
CC(C)N(Cc1ccccc1)C(=O)CN1C(=O)COc2ccc(S(=O)(=O)N3CCCCCC3)cc21	-3.5	5.6%	-3.0	0.828µM*	-0.3%	10.2%
Cc1ccc(C2=C(O)c3ccccc3C(=O)C2=O)cc1	-2.8	10.0%	-5.5	u	-10.5%	-90.9%
C=CCCC(=O)N1CCC(n2nccc2NC(=O)c2ccc(OC)cc2)CC1	37.3*	11.7µM*	33.1	-7.4%	21.9%	2.4%
CCN(CC)C(=O)c1cccc2nc3ccccc3nc12	-2.0	14.5%	3.6	5.3%	-1.1%	-1.8%
CN(C(=O)CSc1nc2ccccc2[nH]1)C1CCS(=O)(=O)C1 (configuration not stated)	x	21.8%	x	-2.5%	-9.2%	x
COc1ccc(O)c(/C=N/NC(=S)Nc2cccc(S(=O)(=O)N(C)C)c2)c1	18.0*	4.65µM*	13.2	4.15µM*	u	u
Cc1cc(C(=O)CSc2nn(-c3ccccc3)c(=S)s2)c(C)n1Cc1ccco1	11.9	x	13.1	u	2.4%	u
CC(=O)NS(=O)(=O)c1ccc(N=NN2CCCCC2)cc1	-1.9	u	-7.3	13.6%	u	6.3%
CCOCCCNC(=O)C1CCN(S(=O)(=O)c2ccc3nc4c(c(C(=O)O)c3c2)CCCCC4)CC1	-1.4	-48.5%	-7.4	5.9%	-0.8%	-0.3%
CCOc1ccc(NC(=O)CSc2nc3ccccc3nc2N2CCCC2)cc1	-2.8	11.7µM*	-6.0	-17.0%	-0.7%	4.1%
CN1/C(=C\C=C2C(=O)NC(=S)NC2=O)C(C)(C)c2ccccc21	-1.4	-6.7%	-13.2	16.4%	0.7%	x
SMILES	CHX counter	Pf growth 96h	Shiga toxin inh	Pf growth 48h	SARS PLpro yeast	NS1 inh
CC(NC(=O)COC(=O)C1CC2CCCC(C1)C2=O)c1ccccc1 (configuration not stated)	x	7.9%	x	15.2%	4.1%	x
COc1ccc(C(=O)/C=C/c2cccc(OCc3ccccc3)c2)cc1CSCC(=O)O	-7.7	4.65µM*	-2.2	9.28µM*	0.7%	8.2%
CC1=NN(c2ccccc2)C(=O)/C1=C/c1cc2cc(C)ccc2nc1N1CCCCC1	23.5*	76.3%	43.2	u	-19.6%	-5.9%
O=C(CN1C(=O)C2CC=CCC2C1=O)Nc1nc2ccccc2s1 (configuration not stated)	28.4*	88.7%	51.8*	51.5%	2.6%	x
Cc1ccc(NC(=O)COC(=O)c2ccco2)cc1C	x	-10.4%	x	-4.8%	-5.9%	x
CCCCOC(=O)c1ccc(NC(=O)c2cnccn2)cc1	17.9	-4.1%	10.4	26.2%	-4.9%	-10.3%
CCNc1ccc(C2(O)C(=O)c3ccccc3C2=O)cc1	16.4	14.3%	-14.5	16.0%	-10.7%	-0.7%
O=C(Nc1cc(C(F)(F)F)ccc1Cl)C(Sc1n[nH]c(=O)[nH]c1=O)c1ccccc1 (configuration not stated)	-1.1	56.7%	-9.0	24.5%	0.1%	u
Cc1ccc(-n2nc(C)c(Sc3ccccc3[N+](=O)[O-])c2N)cc1	-1.8	-13.6%	-0.5	-2.0%	-65.1%	-6.2%
CCOC(=O)c1ccc(-c2ccc(/C=N/NC(=O)CN(c3ccccc3Br)S(C)(=O)=O)o2)cc1	35.7*	25.9%	55.9*	-62.8%	8.9%	-63.2%
CCC(=O)N/C(=N/c1nc(C)cc(C)n1)Nc1ccccc1	5.5	11.0%	-11.8	11.1%	2.7%	2.7%
COCCN(CC(=O)NCC1CCCO1)C(=O)CCC(=O)Nc1cc(C)on1 (configuration not stated)	-6.9	1.65µM*	13.3	18.9%	-2.6%	2.8%
O=C(c1ccccn1)c1cc2ccccc2n1S(=O)(=O)c1ccccc1	26.4*	-1.9%	42.7*	-4.7%	-19.1%	11.7%
O=C(Nc1ccccc1C(=O)N1CCOCC1)c1ccco1	0.9	u	-8.1	-0.3%	-12.2%	5.4%
Cc1csc2ncc(C(=O)Nc3cccc(C(F)(F)F)c3)c(=O)n12	8.0	34.0%	-1.4	43.1%	-8.7%	-20.4%
CC(C)OCCCNC(=O)c1ccc2c(c1)S(=O)(=O)c1ccccc1C2=O	-1.6	9.28µM*	-6.1	-22.0%	-3.0%	-6.9%
COc1ccccc1NC(=S)N/N=C/c1ccc(O)cc1	68.9*	36.3%	40.4*	184.3%	0.8%	-9.0%
COC(=O)C1=C(c2ccc(-c3ccccc3)c(F)c2)C[C@@H]2CC[C@H]1N2C(=O)NCCOc1ccccc1Cl	x	u	x	10.4µM*	2.5%	x
CCN(CC(=O)Nc1ccc(NC(C)=O)cc1)C(=O)/C=C/c1ccc2c(c1)OCO2	x	18.5%	x	3.9%	-6.3%	x
COCC(C)NC(=O)c1cc(-c2ccc(O)cc2)on1 (configuration not stated)	35.9*	-0.3%	57.3	x	u	-33.3%
O=C(CN1C(=O)CSC1=O)Nc1ccc(N2CCOCC2)cc1	-1.9	x	-3.2	18.5%	2.8%	2.2%
C[C@H]([C@H](C)N1CC(=O)NC(=O)C1)N1CC(=O)NC(=O)C1	-5.2	x	16.0	x	x	x
Cc1cc(N)ccc1N=Nc1c(C)n(C)n(-c2ccccc2)c1=O	30.9*	11.6%	28.9	10.7%	-7.0%	17.5%
CCC1=NN2C(=N)/C(=C\c3ccc(OCc4cc(=O)n5nc(CC)sc5n4)c(OC)c3)C(=O)N=C2S1	6.6	30.2%	-8.7	u	28.5%	x
